In the supplement of paper PMC11732987, “Enantioselective OTUD7B fragment discovery through chemoproteomics screening and high-throughput optimisation” (Communications Chemistry, 2025):

Experiments:
Assay in all cases: log2 ratio of Biotin-Ahx-Ub-VS probe labelling (fragment/DMSO); higher = less target engagement (more negative = stronger competition), active = hit call of the paper (q ≤ 0.05, log2 ratio ≤ -1)
Details in all cases: compound concentration: 200 uM; treatment time: 3 h
USP34 = USP34 (UniProt Q70CQ2)
In short: (§1)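 Global-median-normalised Spectronaut label-free quantities were compared by unpaired t-test, and values are average log2 ratios of fragment over vehicle. Only proteins with ≥2 unique peptides were used. HEK293T lysate (495 µg per sample) was treated in triplicate with fragment at 200 µM or vehicle for 3 h and then with Biotin-Ahx-Ub-VS at 0.5 µM final for 1 h. Labelled DUBs were then NeutrAvidin-enriched, digested with LysC and trypsin, and run by diaPASEF LC-MS/MS.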

USP36 = biological target: T1, USP36 (UniProt Q9P275)
T1 sequence (whole entry): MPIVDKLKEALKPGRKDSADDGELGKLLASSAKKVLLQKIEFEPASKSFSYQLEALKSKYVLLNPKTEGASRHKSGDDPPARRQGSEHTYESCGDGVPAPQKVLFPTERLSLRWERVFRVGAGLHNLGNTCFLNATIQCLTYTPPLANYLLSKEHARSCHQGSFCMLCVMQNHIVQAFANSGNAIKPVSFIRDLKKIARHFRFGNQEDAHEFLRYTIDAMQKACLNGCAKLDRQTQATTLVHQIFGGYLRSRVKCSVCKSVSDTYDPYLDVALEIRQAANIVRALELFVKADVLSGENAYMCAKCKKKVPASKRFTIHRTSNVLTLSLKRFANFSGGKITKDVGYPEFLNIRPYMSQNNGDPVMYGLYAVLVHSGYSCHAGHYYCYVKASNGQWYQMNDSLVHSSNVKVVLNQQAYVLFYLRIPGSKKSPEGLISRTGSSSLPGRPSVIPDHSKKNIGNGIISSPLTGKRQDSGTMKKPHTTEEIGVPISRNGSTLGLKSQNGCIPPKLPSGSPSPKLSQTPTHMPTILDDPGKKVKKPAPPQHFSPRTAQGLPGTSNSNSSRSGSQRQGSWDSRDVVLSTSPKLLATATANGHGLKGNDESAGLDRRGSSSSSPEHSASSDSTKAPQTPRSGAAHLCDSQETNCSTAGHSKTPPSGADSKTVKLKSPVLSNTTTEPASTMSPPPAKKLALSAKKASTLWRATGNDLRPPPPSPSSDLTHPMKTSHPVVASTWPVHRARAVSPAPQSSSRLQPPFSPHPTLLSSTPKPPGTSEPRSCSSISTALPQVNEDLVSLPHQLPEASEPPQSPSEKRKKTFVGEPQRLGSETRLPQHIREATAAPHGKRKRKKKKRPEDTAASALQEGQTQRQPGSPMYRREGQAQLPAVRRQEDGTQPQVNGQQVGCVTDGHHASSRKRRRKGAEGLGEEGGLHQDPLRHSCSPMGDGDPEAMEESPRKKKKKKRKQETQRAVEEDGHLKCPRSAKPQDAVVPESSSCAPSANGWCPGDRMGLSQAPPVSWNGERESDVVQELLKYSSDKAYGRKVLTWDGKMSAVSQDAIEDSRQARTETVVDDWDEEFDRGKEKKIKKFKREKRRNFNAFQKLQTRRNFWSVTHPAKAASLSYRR
In short: as §1

USP38 = biological target: T2, USP38 (UniProt Q8NB14)
T2 sequence (whole entry): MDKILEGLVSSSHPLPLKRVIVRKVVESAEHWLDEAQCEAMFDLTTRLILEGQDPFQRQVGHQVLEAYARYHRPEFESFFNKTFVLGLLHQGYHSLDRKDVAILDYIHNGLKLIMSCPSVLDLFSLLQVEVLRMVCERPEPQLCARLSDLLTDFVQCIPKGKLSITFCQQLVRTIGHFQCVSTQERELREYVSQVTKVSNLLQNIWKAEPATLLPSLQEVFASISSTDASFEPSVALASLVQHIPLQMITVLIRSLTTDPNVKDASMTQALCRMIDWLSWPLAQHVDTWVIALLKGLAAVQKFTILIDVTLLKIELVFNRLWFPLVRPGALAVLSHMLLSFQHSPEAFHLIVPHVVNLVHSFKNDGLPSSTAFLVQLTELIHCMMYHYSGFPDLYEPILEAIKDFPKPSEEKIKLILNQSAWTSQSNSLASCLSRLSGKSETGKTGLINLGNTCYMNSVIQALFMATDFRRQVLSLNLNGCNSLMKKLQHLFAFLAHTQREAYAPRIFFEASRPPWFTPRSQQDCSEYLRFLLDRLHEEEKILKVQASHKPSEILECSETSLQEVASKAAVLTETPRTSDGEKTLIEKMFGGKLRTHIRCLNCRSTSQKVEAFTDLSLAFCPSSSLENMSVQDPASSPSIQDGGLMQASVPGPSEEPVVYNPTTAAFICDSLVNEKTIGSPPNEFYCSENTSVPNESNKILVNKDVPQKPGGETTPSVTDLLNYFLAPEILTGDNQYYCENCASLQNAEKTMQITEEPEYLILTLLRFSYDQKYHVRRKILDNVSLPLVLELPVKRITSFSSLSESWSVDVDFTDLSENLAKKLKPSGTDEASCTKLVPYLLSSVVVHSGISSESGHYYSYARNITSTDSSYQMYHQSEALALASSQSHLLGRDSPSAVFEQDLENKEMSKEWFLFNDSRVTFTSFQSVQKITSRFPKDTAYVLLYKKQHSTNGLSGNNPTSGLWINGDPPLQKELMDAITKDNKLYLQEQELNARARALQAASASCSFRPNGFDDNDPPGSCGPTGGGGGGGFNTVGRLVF
In short: as §1

USP39 = biological target: T3, USP39 (UniProt Q53GS9)
T3 sequence (whole entry): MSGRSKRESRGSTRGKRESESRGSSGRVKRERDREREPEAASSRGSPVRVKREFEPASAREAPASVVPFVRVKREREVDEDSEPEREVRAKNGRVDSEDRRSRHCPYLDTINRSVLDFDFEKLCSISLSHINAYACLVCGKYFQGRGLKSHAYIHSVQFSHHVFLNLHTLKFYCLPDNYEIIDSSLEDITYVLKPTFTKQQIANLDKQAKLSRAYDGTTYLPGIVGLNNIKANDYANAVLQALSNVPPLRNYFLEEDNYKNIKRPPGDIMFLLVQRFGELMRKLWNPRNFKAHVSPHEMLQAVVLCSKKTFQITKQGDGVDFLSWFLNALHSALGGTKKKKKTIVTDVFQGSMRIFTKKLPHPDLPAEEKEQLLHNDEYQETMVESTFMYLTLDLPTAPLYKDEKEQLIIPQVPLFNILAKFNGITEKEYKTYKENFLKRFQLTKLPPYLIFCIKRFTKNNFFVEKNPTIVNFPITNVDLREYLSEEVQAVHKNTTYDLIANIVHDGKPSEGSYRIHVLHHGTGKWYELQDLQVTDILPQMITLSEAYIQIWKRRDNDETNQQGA
In short: as §1

USP4 = biological target: T4, USP4 (UniProt Q13107)
T4 sequence (whole entry): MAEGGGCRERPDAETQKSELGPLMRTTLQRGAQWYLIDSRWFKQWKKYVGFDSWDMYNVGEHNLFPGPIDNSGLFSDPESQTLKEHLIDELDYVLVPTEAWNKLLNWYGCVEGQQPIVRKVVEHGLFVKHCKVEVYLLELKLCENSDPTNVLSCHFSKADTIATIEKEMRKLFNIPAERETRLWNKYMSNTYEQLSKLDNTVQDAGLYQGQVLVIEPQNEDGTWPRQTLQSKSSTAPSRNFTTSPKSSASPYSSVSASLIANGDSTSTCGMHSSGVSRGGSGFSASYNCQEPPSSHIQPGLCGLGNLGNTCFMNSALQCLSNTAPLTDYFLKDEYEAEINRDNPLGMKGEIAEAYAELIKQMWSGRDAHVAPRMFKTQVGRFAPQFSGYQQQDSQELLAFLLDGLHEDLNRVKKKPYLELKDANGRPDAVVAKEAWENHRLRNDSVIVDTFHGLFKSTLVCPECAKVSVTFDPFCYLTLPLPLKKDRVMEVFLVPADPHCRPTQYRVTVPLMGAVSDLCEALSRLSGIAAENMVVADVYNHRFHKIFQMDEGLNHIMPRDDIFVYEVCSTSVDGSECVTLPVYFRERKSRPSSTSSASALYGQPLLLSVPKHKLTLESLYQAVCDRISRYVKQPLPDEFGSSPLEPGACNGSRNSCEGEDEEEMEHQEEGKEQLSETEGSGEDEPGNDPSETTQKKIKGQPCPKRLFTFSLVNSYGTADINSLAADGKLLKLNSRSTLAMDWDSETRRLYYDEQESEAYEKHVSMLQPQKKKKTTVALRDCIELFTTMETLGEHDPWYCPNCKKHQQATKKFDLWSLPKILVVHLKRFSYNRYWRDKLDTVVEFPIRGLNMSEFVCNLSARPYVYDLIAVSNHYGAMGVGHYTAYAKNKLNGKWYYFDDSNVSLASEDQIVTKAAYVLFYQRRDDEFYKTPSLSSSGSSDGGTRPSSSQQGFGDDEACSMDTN
In short: as §1

Measured: log2 ratio of Biotin-Ahx-Ub-VS probe labelling

Chain of USP34 (Q70CQ2 whole entry, the tested form may be a part): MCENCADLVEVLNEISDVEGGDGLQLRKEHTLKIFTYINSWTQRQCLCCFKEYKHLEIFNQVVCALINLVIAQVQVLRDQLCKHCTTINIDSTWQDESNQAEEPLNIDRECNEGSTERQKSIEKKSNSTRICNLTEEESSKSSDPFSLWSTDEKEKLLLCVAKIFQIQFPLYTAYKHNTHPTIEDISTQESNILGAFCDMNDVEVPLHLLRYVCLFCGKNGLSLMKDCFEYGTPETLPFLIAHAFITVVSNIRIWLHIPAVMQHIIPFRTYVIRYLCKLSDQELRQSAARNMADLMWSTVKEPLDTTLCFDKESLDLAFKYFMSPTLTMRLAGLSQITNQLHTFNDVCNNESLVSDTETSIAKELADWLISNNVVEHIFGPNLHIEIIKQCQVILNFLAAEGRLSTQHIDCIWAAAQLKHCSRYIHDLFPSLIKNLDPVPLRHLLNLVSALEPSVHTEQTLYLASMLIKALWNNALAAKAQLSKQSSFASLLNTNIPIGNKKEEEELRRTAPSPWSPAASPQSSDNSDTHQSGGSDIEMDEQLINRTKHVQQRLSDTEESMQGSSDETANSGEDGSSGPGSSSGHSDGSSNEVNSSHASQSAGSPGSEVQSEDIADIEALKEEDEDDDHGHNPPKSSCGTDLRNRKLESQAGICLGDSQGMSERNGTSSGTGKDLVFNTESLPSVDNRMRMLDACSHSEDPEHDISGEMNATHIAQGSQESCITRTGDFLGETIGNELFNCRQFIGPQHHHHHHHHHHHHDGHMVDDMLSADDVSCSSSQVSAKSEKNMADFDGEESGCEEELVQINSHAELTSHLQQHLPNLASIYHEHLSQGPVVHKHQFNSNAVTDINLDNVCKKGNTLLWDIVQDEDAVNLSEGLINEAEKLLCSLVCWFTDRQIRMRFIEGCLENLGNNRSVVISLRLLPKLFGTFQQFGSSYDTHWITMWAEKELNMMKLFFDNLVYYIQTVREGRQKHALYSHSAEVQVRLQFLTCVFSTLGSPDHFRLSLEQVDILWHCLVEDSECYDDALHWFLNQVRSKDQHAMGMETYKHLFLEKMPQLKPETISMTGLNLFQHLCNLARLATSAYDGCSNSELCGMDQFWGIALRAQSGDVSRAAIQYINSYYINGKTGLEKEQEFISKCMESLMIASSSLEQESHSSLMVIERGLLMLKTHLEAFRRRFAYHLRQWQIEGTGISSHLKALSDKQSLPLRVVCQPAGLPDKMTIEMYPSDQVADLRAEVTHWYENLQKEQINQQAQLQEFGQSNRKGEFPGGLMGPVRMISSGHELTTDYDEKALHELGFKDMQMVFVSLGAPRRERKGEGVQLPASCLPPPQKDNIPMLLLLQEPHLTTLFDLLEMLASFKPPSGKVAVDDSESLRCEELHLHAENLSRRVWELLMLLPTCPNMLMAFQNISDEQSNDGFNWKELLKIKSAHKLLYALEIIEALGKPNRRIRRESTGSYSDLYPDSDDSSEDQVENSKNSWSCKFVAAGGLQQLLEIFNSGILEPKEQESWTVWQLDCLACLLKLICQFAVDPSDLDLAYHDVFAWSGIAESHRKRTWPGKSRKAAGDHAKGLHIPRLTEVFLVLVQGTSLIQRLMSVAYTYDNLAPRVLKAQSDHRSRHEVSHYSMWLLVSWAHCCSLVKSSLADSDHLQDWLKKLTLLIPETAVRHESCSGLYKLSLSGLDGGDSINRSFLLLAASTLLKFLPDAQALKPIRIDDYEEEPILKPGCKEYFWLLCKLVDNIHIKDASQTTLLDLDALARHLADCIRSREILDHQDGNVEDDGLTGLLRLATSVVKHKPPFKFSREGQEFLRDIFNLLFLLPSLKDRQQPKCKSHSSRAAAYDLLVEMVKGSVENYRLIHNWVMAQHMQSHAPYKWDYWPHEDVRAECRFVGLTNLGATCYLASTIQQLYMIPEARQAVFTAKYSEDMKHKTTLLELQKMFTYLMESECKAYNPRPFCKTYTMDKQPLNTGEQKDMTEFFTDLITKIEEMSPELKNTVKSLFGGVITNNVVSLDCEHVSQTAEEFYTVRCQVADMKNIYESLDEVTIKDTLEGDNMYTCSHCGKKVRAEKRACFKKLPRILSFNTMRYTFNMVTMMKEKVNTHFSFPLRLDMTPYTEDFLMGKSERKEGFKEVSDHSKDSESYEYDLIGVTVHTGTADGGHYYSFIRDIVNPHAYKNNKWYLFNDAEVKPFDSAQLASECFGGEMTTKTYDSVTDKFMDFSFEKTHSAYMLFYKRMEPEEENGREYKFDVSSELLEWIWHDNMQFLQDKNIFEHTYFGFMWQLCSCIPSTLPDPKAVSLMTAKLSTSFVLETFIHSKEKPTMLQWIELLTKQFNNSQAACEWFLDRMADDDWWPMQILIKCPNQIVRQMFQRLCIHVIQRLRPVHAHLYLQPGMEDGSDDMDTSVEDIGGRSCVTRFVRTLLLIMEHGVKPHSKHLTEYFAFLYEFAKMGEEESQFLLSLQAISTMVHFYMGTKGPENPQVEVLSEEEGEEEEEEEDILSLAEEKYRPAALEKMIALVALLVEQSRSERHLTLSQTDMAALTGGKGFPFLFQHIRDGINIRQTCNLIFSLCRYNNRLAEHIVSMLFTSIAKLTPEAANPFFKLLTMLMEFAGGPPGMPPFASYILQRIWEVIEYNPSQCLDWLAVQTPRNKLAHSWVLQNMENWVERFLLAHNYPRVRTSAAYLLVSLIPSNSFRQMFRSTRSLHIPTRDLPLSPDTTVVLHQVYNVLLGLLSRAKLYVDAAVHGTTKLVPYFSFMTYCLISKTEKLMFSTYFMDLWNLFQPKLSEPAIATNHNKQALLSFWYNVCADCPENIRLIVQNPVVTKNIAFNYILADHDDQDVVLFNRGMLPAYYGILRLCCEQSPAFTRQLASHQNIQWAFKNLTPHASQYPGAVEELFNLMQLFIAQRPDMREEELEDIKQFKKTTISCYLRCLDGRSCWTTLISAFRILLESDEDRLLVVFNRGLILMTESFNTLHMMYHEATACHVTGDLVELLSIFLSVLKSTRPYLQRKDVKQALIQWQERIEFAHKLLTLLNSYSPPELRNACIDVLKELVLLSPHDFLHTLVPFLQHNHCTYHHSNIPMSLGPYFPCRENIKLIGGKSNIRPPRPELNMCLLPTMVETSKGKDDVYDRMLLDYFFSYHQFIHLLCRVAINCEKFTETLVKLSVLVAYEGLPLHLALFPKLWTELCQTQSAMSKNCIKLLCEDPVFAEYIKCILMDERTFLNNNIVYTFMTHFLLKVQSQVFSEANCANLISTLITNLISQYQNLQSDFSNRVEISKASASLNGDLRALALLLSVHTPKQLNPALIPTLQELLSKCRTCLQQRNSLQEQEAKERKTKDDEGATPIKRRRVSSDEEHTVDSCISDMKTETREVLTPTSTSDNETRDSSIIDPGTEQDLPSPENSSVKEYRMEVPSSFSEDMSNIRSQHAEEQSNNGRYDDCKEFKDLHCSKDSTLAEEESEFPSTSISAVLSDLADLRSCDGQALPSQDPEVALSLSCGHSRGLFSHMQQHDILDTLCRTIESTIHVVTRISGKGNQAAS

O=C(CCl)N1CCC(C(=O)N2CCCC2)CC1
inactive: USP34 -0.0649 | USP36 -0.172 | USP38 -0.135 | USP39 -0.453 | USP4 -0.208
